High-throughput results from PubChem BioAssay.
In the library only some 11% were active in any assay of this set; here they are far more common.
G9a block: qHTS Assay for Inhibitors of Histone Lysine Methyltransferase G9a. Histone-lysine N-methyltransferase EHMT2 (Homo sapiens), Q96KQ7. G9a H3K9 monomethylation, AlphaScreen, 2 h. Potency, µM (top dose mostly 102 µM), without a hit: top-dose activity, negative = inhibition, actives largely listed as inhibitors. 350,000 compounds, 8.8% hits; note: % is set by controls: 0 for no effect and ±100 for the full control effect; nearly all actives have a fitted effect of over 75% in size
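Using a bead-based AlphaScreen, monomethylated H3K9 product from 2 h room-temperature reactions (G9a 20 nM, peptide 500 nM, SAM 20 uM) was detected with 0.5 ug/mL rabbit anti-H3K9me1 antibody.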
HP1b chromo inh: HTS for Inhibitors of HP1-beta Chromodomain Interactions with Methylated Histone Tails | Chromobox protein homolog 1 (Homo sapiens), P83916 | AlphaScreen HP1-beta / biotin-H3K9me3 peptide binding | Potency, µM (doses to about 114 µM), inactives show at the top dose activity change, negative = inhibition, actives largely listed as inhibitors | 390,000 compounds, 0.56% hits | AID 540317, 2011; note: nearly all actives have a fitted effect of over 70% in size
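HP1-beta protein (50 nM final) preincubated 30 min at room temperature with biotinylated H3(1-18)K9me3 peptide (50 nM) in PBS pH 7.4, 0.01% Tween-20, then compound added for 30 min. AlphaScreen streptavidin donor/nickel chelate acceptor beads (10 ug/mL final), 30 min dark, luminescence read.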
JMJD2A Tudor inh: qHTS Assay for Inhibitors of JMJD2A-Tudor Domain | Lysine-specific demethylase 4A (Homo sapiens), O75164 | AlphaScreen JMJD2A-Tudor / H3K4me3 peptide binding | Potency, µM (doses to about 114 µM), without a hit: top-dose activity change, negative = inhibition, usual class: inhibitors | 390,000 compounds, 4.4% hits; note: % is set by controls: 0 for no effect and ±100 for the full control effect; nearly all actives have a fitted effect of over 50% in size
BAZ2B inh: qHTS Assay for Inhibitors of BAZ2B | Bromodomain adjacent to zinc finger domain protein 2B (Homo sapiens), Q9UIF8 | AlphaScreen BAZ2B-H3K14Ac peptide displacement | Potency, µM (highest dose often 114 µM), inactives show at the highest dose activity change, negative = inhibition, most hits filed as inhibitors | 360,000 compounds, 4.4% hits | AID 504333, 2011; note: % is set by controls: 0 for no effect and ±100 for the full control effect; nearly all actives have a fitted effect of over 60% in size
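Multi-concentration screen (max 110 uM) measuring displacement of acetylated histone H3 peptide from BAZ2B by AlphaScreen, using 50 nM protein, 50 nM peptide and 10 ug/mL streptavidin donor plus Ni-chelate acceptor beads.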
PLK1 PBD block: qHTS for Inhibitors of PLK1-PDB (polo-like kinase 1 - polo-box domain): Primary Screen; Plk1 PBD binding of FITC phosphopeptide, fluorescence polarization; Potency, µM, for inactives: max response, negative = inhibition, most hits filed as inhibitors; 360,000 compounds, 2.8% hits; note: series mostly up to about 57 µM; % is set by controls: 0 for no effect and ±100 for the full control effect; nearly all actives have a fitted effect of over 65% in size
VDR inh: Inhibitors of the vitamin D receptor (VDR): qHTS; VDR-SRC2-3 peptide fluorescence polarization, 2 h; Potency, µM, without a hit: max response, negative = inhibition, actives largely listed as inhibitors; 400,000 compounds, 0.93% hits; note: % is set by controls: 0 for no effect and ±100 for the full control effect
Target sequence (P11473 whole entry, looked up): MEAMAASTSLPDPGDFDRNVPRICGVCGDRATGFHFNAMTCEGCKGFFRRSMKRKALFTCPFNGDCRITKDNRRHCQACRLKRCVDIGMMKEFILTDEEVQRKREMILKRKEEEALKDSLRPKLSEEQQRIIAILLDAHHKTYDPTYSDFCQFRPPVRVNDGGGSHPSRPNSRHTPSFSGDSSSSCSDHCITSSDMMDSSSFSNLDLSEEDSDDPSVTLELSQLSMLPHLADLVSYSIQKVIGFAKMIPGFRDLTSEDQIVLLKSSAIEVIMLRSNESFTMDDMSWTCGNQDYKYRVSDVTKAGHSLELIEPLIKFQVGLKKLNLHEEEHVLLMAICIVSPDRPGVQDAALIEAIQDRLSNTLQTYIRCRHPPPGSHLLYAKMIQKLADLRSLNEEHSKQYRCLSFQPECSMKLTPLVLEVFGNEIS
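FP read-out; VDR + SRC2-3 coactivator peptide; 23 nl compound by pintool; 2 h RT incubation; reagents held at 4 deg C, protected from light.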
* = called active by the depositor; ? = inconclusive; / = no result shown; [ ] = remark or other dose. Calls come from the whole dose curve; as a rule, active = well fitted curve in the direction sought with a large enough effect; inconclusive = small, poorly fitted or top-dose-only effect, or another doubt; inactive = no such curve, though single readings can be large; an effect the other way counts as inactive or inconclusive. Potency is the fitted concentration of half-maximal effect.

SMILES	G9a block	HP1b chromo inh	JMJD2A Tudor inh	BAZ2B inh	PLK1 PBD block	VDR inh
O=c1c2cc(O)c(O)cc2oc2cc(O)c(C3OC(CO)C(O)C(O)C3O)c(O)c12 (stereo not given)	2.8µM*	?	7.9µM*	13µM*	0%	-1%
CC(C)CNC(=O)C(=O)NCCCN1CCOCC1	/	-11%	-5%	-8%	21µM*	-13%
Cc1cc(Br)ccc1OCCCCNC(C)(C)C	/	11%	28µM*	50µM*	27µM*	?
O=C(NCc1ccc(F)cc1)c1cc(C2CCCN(C(=O)c3ccc4c(c3)CCO4)C2)on1 (stereo not given)	/	/	/	/	-7%	/
O=[N+]([O-])c1cc([N+](=O)[O-])c(Oc2ccc(F)cc2)cc1NN1CCCCC1	/	6%	-16%	?	-3%	-4%
CN(CC(=O)Nc1cccc(F)c1)C(=O)c1ccc2c(c1)OCCO2	10µM*	35%	1%	-9%	0%	-5%
CCNc1nc(NCC)n2c(SCC(=O)Nc3ccccc3OC(F)F)nnc2n1	/	18%	-17%	/	-11%	5%
CC1=C(C(=O)N(C(C)C)C(C)C)CC(CC(=O)NCCN2CCOCC2)C(=O)N1Cc1ccc(F)cc1 (stereo not given)	/	/	/	/	4%	/
COc1ccc(C=O)cc1COc1ccc(NC(C)=O)cc1	/	/	-23%	/	/	/
CC(=Nc1ccc(O)cc1)c1sc2ccccc2c1O	10µM*	0%	-10%	-35%	32%	6%
NS(=O)(=O)c1ccc(NC2=CC(c3ccc([N+](=O)[O-])cc3)N(c3ccc(S(N)(=O)=O)cc3)C2=O)cc1 (stereo not given)	22µM*	2%	-32%	?	-20%	-27%
Cc1cc(C(=O)Nc2sc3c(c2C#N)CCCC3)no1	7.1µM*	-18%	-19%	10%	27µM*	-16%
COCCNCCCOc1ccc(C(C)(C)c2ccccc2)cc1	10µM*	?	0.79µM*	35µM*	-6%	-3%
CCOc1ccc(NC(=O)CSc2oc(-c3ccco3)nc2S(=O)(=O)c2ccc(C)cc2)cc1	1%[59 µM]	16%	-20%	0%	/	8%
CCOC(=O)C1=C(N)N2C(=O)CSC2=C(C(=O)OC)C1	50µM*	38%	-30%	?	-18%	2%
COc1ccc(NC(=O)C2CCCN2C(=O)NC2CCCCC2)c(OC)c1 (stereo not given)	18%	53%	3%	-13%	5%	7%
COc1ccc(CSc2nc3ccccc3[nH]2)cc1	0%[59 µM]	70%	-14%	6%	-17%	-11%
c1ccc(C[C@H]2CN=C(Nc3ccccc3)N2CCCC2CCCC2)cc1	45µM*	26%	-30%	?	-21%	3%
CCOC(=O)N1CCC(NC(=O)Cn2ncc3ccccc32)CC1	-3%	43%	-20%	7%	-5%	0%
O=C(c1ccc(Cl)cc1)N1CCN(c2ccc(F)cc2)CC1	10%[59 µM]	28%	-11%	6%	0%	6%
CCn1cc(/C=C(\NC(=O)c2ccccc2OC)C(=O)N2CCOCC2)c2ccccc21	/	/	/	/	-2%	/
CCCCN(C(=O)C1CC(=O)N(c2ccc(C)cc2)C1)c1c(N)n(CCC)c(=O)[nH]c1=O (stereo not given)	45µM*	25%	-12%	10%	-9%	2%
O=C(N/C(=C\c1ccco1)C(=O)N1CCCCC1)c1ccc([N+](=O)[O-])cc1	/	34%	-9%	/	-5%	-4%
